Article PMC5540273 (PLoS ONE, 2017)
Read-outs that look alike come from different tables or passages of the source.

Tests used:
Settings in all cases: n = 1
ERBB2 = test system: ERBB2
ERBB3 = test system: ERBB3
ERBB4 = test system: ERBB4
ERK1 = test system: T1, ERK1
T1 construct: gene MAPK3

ERK2 = test system: T2, ERK2
T2 construct: gene MAPK1

ERK3 = test system: T3, ERK3
T3 construct: gene MAPK6

ERK4 = test system: T4, ERK4
T4 construct: gene MAPK4

ERK5 = test system: T5, ERK5
T5 construct: gene MAPK7

ERK8 = test system: T6, ERK8
T6 construct: gene MAPK15

ERN1 = test system: ERN1
[1] = concentration: 1 μM, replicates: in singlicate
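Further: KINOMEscan kinase panel screen.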

Row | SMILES | %Inh (ERBB2; 1 µM) [%] | %Inh (ERBB3; 1 µM) [%] | %Inh (ERBB4; 1 µM) [%] | %Inh (ERK1; 1 µM) [%] | %Inh (ERK2; 1 µM) [%] | %Inh (ERK3; 1 µM) [%] | %Inh (ERK4; 1 µM) [%] | %Inh (ERK5; 1 µM) [%] | %Inh (ERK8; 1 µM) [%] | %Inh (ERN1; 1 µM) [%] | %Inh (ERBB2; [1]) [%] | %Inh (ERBB3; [1]) [%] | %Inh (ERBB4; [1]) [%] | %Inh (ERK1; [1]) [%] | %Inh (ERK2; [1]) [%] | %Inh (ERK3; [1]) [%] | %Inh (ERK4; [1]) [%] | %Inh (ERK5; [1]) [%] | %Inh (ERK8; [1]) [%] | %Inh (ERN1; [1]) [%]
1 | Cc1ccc(NC(=O)Nc2cccc(C(F)(F)F)c2)cc1 [GSK955403] | 0 | 17 | 0 | 0 | 0 | 0 | 0 | 5 | 0 | 0 | – | – | – | – | – | – | – | – | – | –
2 | Cc1cccc(-c2nc(-c3ccc(S(C)(=O)=O)cc3)sc2-c2ccnc(NCCc3ccccc3)c2)c1 | – | – | – | – | – | – | – | – | – | – | 0 | 3 | 0 | 0 | 0 | 19 | 7 | 5 | 14 | 0
3 | Cc1cc(-c2ccc3c(c2)CC[C@@H](N[C@@H](C)c2ccccc2)C3)cnc1N.Cl [GW412617] | – | – | – | – | – | – | – | – | – | – | 0 | 0 | 0 | 0 | 12 | 5 | 0 | 0 | 29 | 0
4 | CS(=O)(=O)c1ccc(-c2nc3n(c2-c2ccncc2)CCC3)cc1 [SKF-105942] | – | – | – | – | – | – | – | – | – | – | 32 | 0 | 0 | 0 | 0 | 0 | 100 | 0 | 0 | 18
5 | COc1ccc2nc(-c3cccc(C)n3)nc(Nc3ccncc3)c2c1 [GSK204919] | – | – | – | – | – | – | – | – | – | – | 0 | 0 | 30 | 2 | 3 | 10 | 15 | 0 | 37 | 0
6 | Cn1ccc2ncnc(Oc3cccc(C(=O)Nc4ccccc4)c3)c21 | – | – | – | – | – | – | – | – | – | – | 18 | 18 | 0 | 0 | 21 | 0 | 4 | 5 | 6 | 29
7 | O=C(Nc1n[nH]c2nc(-c3nccs3)c(Br)cc12)C1CCCC1 [SB-742609] | – | – | – | – | – | – | – | – | – | – | 0 | 0 | 0 | 10 | 2 | 0 | 100 | 0 | 60 | 12
8 | CCn1c(-c2ccccn2)nc2cnccc21 [SB-736398] | – | – | – | – | – | – | – | – | – | – | 26 | 14 | 0 | 11 | 0 | 14 | 6 | 5 | 37 | 0
9 | Cc1cc(N2Cc3ccccc3C2)nc(Nc2ccc(S(=O)(=O)N3CCOCC3)cc2)n1.Cl [GSK1669917] | – | – | – | – | – | – | – | – | – | – | 0 | 0 | 26 | 0 | 0 | 0 | 19 | 0 | 0 | 0
10 | Cl.Oc1ccc(-c2nc(-c3ccccc3)[nH]c2-c2ccncc2)cc1 [SB-428218] | – | – | – | – | – | – | – | – | – | – | 57 | 31 | 27 | 0 | 0 | 0 | 16 | 38 | 0 | 0
11 | Cc1c(O)cccc1Nc1ccnc2ccc(C(F)(F)F)cc12.Cl [GW466413] | – | – | – | – | – | – | – | – | – | – | 35 | 17 | 0 | 0 | 0 | 0 | 0 | 0 | 8 | 0
12 | CCn1c(-c2cccnc2O)nc2cnccc21 [SB-736715] | – | – | – | – | – | – | – | – | – | – | 9 | 0 | 25 | 0 | 0 | 0 | 0 | 0 | 0 | 0
13 | C[C@@H]1CCCCN1c1cc(-c2ccc3c(N)n[nH]c3c2)nc(N)n1 [GSK2258759] | – | – | – | – | – | – | – | – | – | – | 18 | 0 | 12 | 8 | 0 | 5 | 0 | 0 | 0 | 0
14 | O=C(O)COc1ncnc2cc(-c3ccc4[nH]ncc4c3)sc12 | – | – | – | – | – | – | – | – | – | – | 0 | 0 | 15 | 0 | 24 | 0 | 0 | 1 | 3 | 15
15 | Cl.NC(=O)c1cccc(Nc2nccc(Nc3ccc(Oc4cccc(Cl)c4)c(Cl)c3)n2)c1 [GW659008] | – | – | – | – | – | – | – | – | – | – | 79 | 82 | 55 | 3 | 0 | 15 | 0 | 61 | 0 | 19
16 | COc1cc2ncnc(Nc3ccc4nc(-c5ccccc5)[nH]c4c3)c2cc1OC.Cl [GW282450] | – | – | – | – | – | – | – | – | – | – | 23 | 0 | 33 | 0 | 0 | 0 | 0 | 0 | 0 | 4
17 | Cn1ccc2ncnc(Oc3ccc(Nc4nc5ccccc5[nH]4)cc3)c21 | – | – | – | – | – | – | – | – | – | – | 3 | 0 | 0 | 0 | 2 | 0 | 0 | 0 | 0 | 0
18 | CC(C)(C)c1ccc(C(=O)Nc2cn3cc(-c4cccnc4)ccc3n2)cc1 | – | – | – | – | – | – | – | – | – | – | 34 | 0 | 1 | 0 | 18 | 14 | 23 | 20 | 16 | 12
